Measured values published in PubChem BioAssay (NCI).
The panel holds about 83,000 compounds, 20% with a hit somewhere; the sample as a whole holds those more often.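 Treatment: one concentration, 48 hours, 96-well format. Scoring: percent growth, with anything below 10 considered active.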 Unmarked numbers belong to inactive results. The source made the active and inactive calls.

Key:
Test in all cases: NCI-60 one-dose screen, 48 h (100 = growth as untreated, 0 = no growth, -100 = all killed)
Conditions in all cases: 10 µM unless noted
DU-145 prostate = test system: DU-145 prostate
K-562 leukemia = test system: K-562 leukemia
MALME-3M melanoma = test system: MALME-3M melanoma
MDA-MB-231 breast = test system: MDA-MB-231 breast
RXF 393 renal = test system: RXF 393 renal
SF-268 CNS = test system: SF-268 CNS
SF-295 CNS = test system: SF-295 CNS
SF-539 CNS = test system: SF-539 CNS
UACC-257 melanoma = test system: UACC-257 melanoma
M14 melanoma = test system: M14 melanoma
HCT-15 colon = test system: HCT-15 colon
HT29 colon = test system: HT29 colon
SNB-75 CNS = test system: SNB-75 CNS
SNB-19 CNS = test system: SNB-19 CNS
U251 CNS = test system: U251 CNS
PC-3 prostate = test system: PC-3 prostate
SK-MEL-5 melanoma = test system: SK-MEL-5 melanoma
UACC-62 melanoma = test system: UACC-62 melanoma
LOX IMVI melanoma = test system: LOX IMVI melanoma
SK-MEL-28 melanoma = test system: SK-MEL-28 melanoma

SMILES | growth (DU-145 prostate) | growth (K-562 leukemia) | growth (MALME-3M melanoma) | growth (MDA-MB-231 breast) | growth (RXF 393 renal) | growth (SF-268 CNS) | growth (SF-295 CNS) | growth (SF-539 CNS) | growth (UACC-257 melanoma) | growth (M14 melanoma) | growth (HCT-15 colon) | growth (HT29 colon) | growth (SNB-75 CNS) | growth (SNB-19 CNS) | growth (U251 CNS) | growth (PC-3 prostate) | growth (SK-MEL-5 melanoma) | growth (UACC-62 melanoma) | growth (LOX IMVI melanoma) | growth (SK-MEL-28 melanoma)
CC1=NOC(=O)/C1=C\c1ccc(O)cc1 | 111% | 98.2% | 100% | 95.1% | 115% | 98.4% | 99.6% | 98.8% | 101% | 103% | 104% | 106% | 77.9% | 99% | 101% | 101% | 101% | 100% | 96.8% | 103%
O=C(/C=C/c1cccc(O)c1)c1cccc(-n2cc(-c3ccc4ccccc4c3)[nH]c2=O)c1 | -17.3% (active) | -40.4% (active) | -6.88% (active) | 14.7% | 29.8% | -6.97% (active) | 6.57% (active) | -88.3% (active) | 99.6% | 16.2% | 2.35% (active) | -72.7% (active) | 4.8% (active) | -43.2% (active) | -86.6% (active) | 5.01% (active) | -2.25% (active) | 11.4% | -78.2% (active) | 42.9%
C=CC(=O)Nc1cccc(Oc2nccc(Nc3nnc(C4CC4)s3)n2)c1 | 94.5% | 81.9% | 111% | 67.1% | 86.1% | 89.8% | 104% | 89.1% | 105% | 113% | 91.5% | 96.8% | 71.4% | 82.7% | 94.1% | 91.7% | 89.5% | 95.6% | 89.6% | 98.8%
COc1cc(/C=N/Nc2ncc(-c3cc4cc5c(cc4o3)OCO5)s2)cc(OC)c1OC | 48% | 30.1% | 93.8% | 46.5% | 66.3% | 74.9% | 67.1% | 81.7% | 42.2% | 26.3% | 35.7% | 56.2% | 72.4% | 76.1% | 68.1% | 21.5% | 4.87% (active) | 33.7% | 36.1% | 60.7%
CCOC(=O)/C=C/c1cc2cc(-c3csc4ccccc34)ccc2[nH]1 | 89.5% | 25.4% | 76.9% | 56.9% | 83.4% | 74.8% | 64.6% | 77.6% | 69.5% | 68.1% | 56.8% | 21.9% | 97.5% | 101% | 78.2% | 62% | 87.6% | 67.5% | 64.7% | 104%
CNc1ccc(NC)c2c1C(=O)c1ccccc1C2=O | 92.6% | 96% | 120% | 77.2% | 75% | 76.4% | 65.9% | 56% | 85.2% | 113% | 77.1% | 98.7% | 52.3% | 85.5% | 87% | 84% | 93.6% | 87.9% | 84.9% | 102%
CC(=O)OC1CCC2(C)C(=CC3C4CCC(=O)C4(C)CCC32)C1 (stereo not given) | 101% | 95% | 112% | 98.2% | 115% | 96% | 95.5% | 99.1% | 110% | 98% | 98.2% | 99.7% | 83.8% | 98.6% | 98.5% | 101% | 105% | 101% | 100% | 102%
NC(=S)N/N=C/Cc1ccccc1 | 110% | 88.4% | 119% | 101% | 103% | 105% | 97.7% | 109% | 59.7% | 104% | 87.4% | 94.7% | 110% | 104% | 98.4% | 91.4% | 107% | 108% | 73% | 109%
N#C/C(=C/C=C/c1cccc(Cl)c1)S(=O)c1ccccc1 (stereo not given) | -92.6% (active) | 2.14% (active) | -41.5% (active) | -57.6% (active) | -87.6% (active) | -59.2% (active) | -28.9% (active) | -50.3% (active) | -46.8% (active) | -52.6% (active) | -69.4% (active) | -35.9% (active) | -28% (active) | -53% (active) | -89.6% (active) | -55.5% (active) | -70.5% (active) | -74.2% (active) | -85.3% (active) | -61.1% (active)
CCOc1c(C#N)nnc2c(C#N)c(NC(=O)c3ccccc3)nn12 | 109% | 98.6% | 103% | 100% | 110% | 98.8% | 104% | 95.3% | 97% | 99.1% | 106% | 106% | 79.8% | 100% | 95.6% | 100% | 99.4% | 101% | 95.5% | 104%
O=Cc1ccc(O)c2ncccc12 | 41.9% | -23.6% (active) | 19% | 54.2% | 76.6% | 19.1% | 29.2% | 25.1% | 27.9% | 21.4% | 22.9% | 87.7% | 73.9% | 68.1% | 25.3% | 16.6% | 44% | 45.1% | -68.5% (active) | 38.6%
CC1=C([Se]CC(OC(=O)[C@@H](CO)NC(=O)OC(C)(C)C)C(=O)NC(C)(C)C)C(=O)c2ccccc2C1=O (stereo not given in full) | -71.1% (active) | -37% (active) | -64.9% (active) | -82.2% (active) | -86.2% (active) | -75.1% (active) | -37.4% (active) | -100% (active) | -87.1% (active) | -100% (active) | -74.1% (active) | -8.15% (active) | -100% (active) | -100% (active) | -95.2% (active) | -71.8% (active) | -98.2% (active) | -100% (active) | -96.4% (active) | -100% (active)
COc1ccc(C2c3ccc4ccccc4c3Oc3nc(C)[nH]c(=O)c32)cc1 (stereo not given) | 114% | 90.6% | 97% | 93.6% | 108% | 94.3% | 105% | 96.8% | 111% | 95.7% | 99.6% | 142% | 76.8% | 94.7% | 103% | 96% | 101% | 94.5% | 88.8% | 98.7%
COc1cc(/C=N/NC(=O)Cn2c(C(C)C)nc3ccccc32)ccc1O | 110% | 100% | 105% | 95.5% | 95.7% | 91.2% | 104% | 94.4% | 98.2% | 92.6% | 98.7% | 98.2% | 81.5% | 99.4% | 110% | 94.8% | 97.6% | 89.8% | 102% | 109%
O=C(NC(CSSCC(NC(=O)c1ccccc1)C(=O)O)C(=O)O)c1ccccc1 (stereo not given) | 114% | 96% | 109% | 110% | 116% | 99.4% | 106% | 102% | 102% | 98.9% | 99.8% | 103% | 102% | 107% | 104% | 95.8% | 108% | 99.6% | 95.7% | 118%
